For orientation: AC50 means the midpoint of the concentration-response curve, whichever way the signal moves.

A number with no mark means an inactive call. For some of these results: Results with a measured potency or affinity are listed apart. The source made the active and inactive calls.

The conditions of assay [1]: Ebola virus entry assay, green fluorescence channel.
For assay [2] the following is noted: Ebola virus entry assay, blue channel fluorescence.
For assay [3] the following is noted: Ebola virus entry assay, green fluorescence channel. This is another data set of the same source.
For assay [4] the following is noted: Ebola virus entry assay, ratio channel readout.
For assay [5] the following is noted: Ebola virus entry assay, blue channel fluorescence. The source holds these as a separate data set.
For assay [6] the following is noted: Ebola virus entry assay, ratio channel.
Wherever efficacy is given: 0% is about no effect.

For the compound `COc1ccccc1Oc1c(NS(=O)(=O)c2ccc(C(C)(C)C)cc2)nc(-c2ncccn2)nc1OCCO`, the efficacy in assay [1] was -15.4%. The compound was classed as inactive in assay [2], in assay [3], in assay [4] and in assay [5].
`O=C(C1CCCCC1)N1CC(=O)N2CCc3ccccc3C2C1` (configuration not stated): the efficacy in assay [1] is 43.7%. In addition, the result in assay [2], in assay [3], in assay [4] and in assay [5] was inactive.
For `C[N+]1(C)CCC(OC(=O)C(O)(c2ccccc2)C2CCCC2)C1` (configuration not stated), in assay [1], the efficacy is 28.8%. Moreover, the compound was classed as inactive in assay [2], in assay [3], in assay [4] and in assay [5].
On to `CN(Cc1cnc2nc(N)nc(N)c2n1)c1ccc(C(=O)N[C@@H](CCC(=O)O)C(=O)O)cc1`, for which, in assay [1], the efficacy was 38.5%. In addition, the compound was called inactive in assay [2], in assay [3], in assay [4], in assay [5] and in assay [6].
Consider `NC12CC3CC(CC(C3)C1)C2`, for which, in assay [1], the efficacy was 15%. The compound was called inactive in assay [2], in assay [3], in assay [4] and in assay [5].
Take `CC[C@@]1(O)C(=O)OCc2c1cc1n(c2=O)Cc2cc3c(CN(C)C)c(O)ccc3nc2-1`: the concentration at half-maximal activity (AC50) is 31.6 µM (active) in assay [1], 7.94 µM (active) in assay [3] and 7.94 µM (active) in assay [6]. The compound was called inactive in assay [2], in assay [4] and in assay [5].
For `Nc1nc2c(ncn2COC(CO)CO)c(=O)[nH]1`, the efficacy in assay [1] was -13.6%. Besides, the outcome in assay [2], in assay [3], in assay [4] and in assay [5] was inactive.
With `NC1[C@H]2CN(c3nc4c(cc3F)c(=O)c(C(=O)O)cn4-c3ccc(F)cc3F)C[C@@H]12` (some centres not stated), the efficacy in assay [1] is -13.1%. For the same compound, the result in assay [2], in assay [3], in assay [4], in assay [5] and in assay [6] was inactive.
Turning to `CO/N=C(\C(=O)N[C@@H]1C(=O)N2C(C(=O)O)=C(CSc3nc(=O)c(O)nn3C)CS[C@H]12)c1csc(N)n1`, the efficacy in assay [1] was 11.1%. Moreover, the compound was classed as inactive in assay [2], in assay [3], in assay [4] and in assay [5].
Take `Nc1cc(-c2ccncc2)c[nH]c1=O`: in assay [1], the efficacy was 26.8%. In addition, the call in assay [2], in assay [3], in assay [4] and in assay [5] was inactive.
Take `COC(c1ccccc1)(c1ccccc1)[C@H](Oc1nc(C)cc(C)n1)C(=O)O`: in assay [1], the efficacy was -17.9%. Further, the compound was classed as inactive in assay [2], in assay [3], in assay [4], in assay [5] and in assay [6].
Turning to `O=C1N=C(O)CN1/N=C/c1ccc(-c2ccc([N+](=O)[O-])cc2)o1`, the efficacy in assay [1] was 24%. Besides, the result in assay [2], in assay [3], in assay [4] and in assay [5] was inactive.
With `Cc1onc(-c2c(Cl)cccc2Cl)c1C(=O)N[C@@H]1C(=O)N2[C@@H]1SC(C)(C)[C@@H]2C(=O)O`, the efficacy in assay [1] was 26.4%. Besides, the call in assay [2], in assay [3], in assay [4], in assay [5] and in assay [6] was inactive.
`CC(=O)[C@]1(O)Cc2c(O)c3c(c(O)c2[C@@H](O[C@H]2C[C@H](N)[C@H](O)[C@H](C)O2)C1)C(=O)c1ccccc1C3=O`: the efficacy in assay [1] is 27.8%. For the same compound, the call in assay [2], in assay [3] and in assay [4] was inactive. Moreover, the AC50 in assay [5] was 14.1 µM (active); in assay [6], 12.6 µM (active).
`CCc1ccc(CCOc2ccc(CC3SC(=O)NC3=O)cc2)nc1` (configuration not stated): the efficacy in assay [1] is 52.6%. In addition, the compound was classed as inactive in assay [2], in assay [3], in assay [4], in assay [5] and in assay [6].
For `COc1cc(C(C)=O)ccc1OCCCN1CCC(c2noc3cc(F)ccc23)CC1`, the efficacy in assay [1] was 81.4%. Further, the result in assay [2], in assay [3] and in assay [4] was inactive. The AC50 in assay [5] is 31.6 µM (active); in assay [6], 28.2 µM (active).
`O=C1[C@H](CC[C@H](O)c2ccc(F)cc2)[C@@H](c2ccc(O)cc2)N1c1ccc(F)cc1`: the efficacy in assay [1] was -26.4%. Moreover, the compound was classed as inactive in assay [2], in assay [3], in assay [4] and in assay [6]. Also, the AC50 in assay [5] is 28.2 µM (active).
Regarding `COc1cc2nc(N(C)CCCNC(=O)C3CCCO3)nc(N)c2cc1OC` (configuration not stated), the efficacy in assay [1] is 46.7%. Besides, the outcome in assay [2], in assay [3], in assay [4] and in assay [6] was inactive. Moreover, the AC50 in assay [5] was 39.8 µM (active).
As for `C#C[C@]1(O)CC[C@H]2[C@@H]3CCC4=Cc5oncc5C[C@]4(C)[C@H]3CC[C@@]21C`, the efficacy in assay [1] is 22.7%. In addition, the call in assay [2], in assay [3] and in assay [4] was inactive. Moreover, the AC50 was 7.94 µM (active) in assay [5] and 6.31 µM (active) in assay [6].
`CN(C)[C@@H]1C(=O)C(C(N)=O)=C(O)[C@@]2(O)C(=O)C3=C(O)c4c(O)ccc(Cl)c4[C@@H](O)[C@H]3C[C@@H]12`: the efficacy in assay [1] is 117%. Moreover, the compound was classed as inactive in assay [2], in assay [3], in assay [4] and in assay [5]. For the same compound, the AC50 in assay [6] was 28.2 µM (active).
With `C[C@@H]1C[C@H]2[C@@H]3CCC4=CC(=O)C=C[C@]4(C)[C@@]3(F)[C@@H](O)C[C@]2(C)[C@@]1(O)C(=O)CO`, the efficacy in assay [1] is -13.7%. The call in assay [2], in assay [3], in assay [4], in assay [5] and in assay [6] was inactive.
As to `OCCOCCN1CCN(C(c2ccccc2)c2ccc(Cl)cc2)CC1` (configuration not stated), in assay [1], the efficacy is 86%. For the same compound, the result in assay [2], in assay [3] and in assay [4] was inactive. The figures for the concentration at half-maximal activity (AC50) in assay [5] and in assay [6] were 25.1 µM (active) and 31.6 µM (active), respectively.
Turning to `CC(C)NCC(O)c1ccc(O)c(O)c1` (configuration not stated), in assay [1], the efficacy was -9.56%. For the same compound, the compound was called inactive in assay [2], in assay [3], in assay [4], in assay [5] and in assay [6].
Take `CC[N+](C)(C)c1cccc(O)c1`: the efficacy in assay [1] is -13.4%. Further, the compound was classed as inactive in assay [2], in assay [3], in assay [4], in assay [5] and in assay [6].
As for `CC12CC3CC(C)(C1)CC(N)(C3)C2`, the efficacy in assay [1] was 58.3%. The compound was called inactive in assay [2], in assay [3] and in assay [4]. Also, the AC50 in assay [5] and in assay [6] was 14.1 µM (active) throughout.

The values above are taken from PubChem BioAssay (NCATS).
